Measured values taken from PubChem BioAssay AID504850 (National Center for Advancing Translational Sciences (NCATS), 2011).
Among all 2,300 compounds or so, about 1,200 (52%) were called active. Another 34% or so got no clear call; they are omitted. So high a share suggests a set chosen from earlier hits. This is one part of the list. A number with no mark means an inactive call. Calls follow the shape of the dose curve; as a rule, active = well fitted inhibition curve with a large enough effect; inconclusive = small, poorly fitted or top-dose-only effect, or effect the other way; inactive = no such curve, though single readings can be large or run the other way.

assay: Confirmation screen for delayed death inhibitors of the malarial parasite plastid, 48 hour incubation; also: nearly all actives have a fitted effect of over 65% in size; details: P. falciparum-infected erythrocytes, luciferase growth; series mostly up to 28.7 µM; activity change, negative = inhibition: at the top concentration
How it was run: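 Erythrocytes infected with luciferase-expressing P. falciparum (2% hematocrit, 0.1% parasitemia) incubated with compounds 48 hours at 37 C, 5% CO2, in RPMI/Albumax. Growth inhibition scored as reduced luminescence after detection reagent.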
% is scaled to controls: 0 for no effect and ±100 for the full control effect; potency is read from the fitted curve at half-maximal effect.

Question: For `O=S1(=O)Nc2c(ccc3cccnc23)-c2ccccc21`, which Potency is on record?
Answer: The Potency was 1.78 µM (active).

Question: For `CCOC(=O)C1CCN(c2cc3c(cc2NC(=O)c2ccccc2Cl)n(C)c(=O)n3C)CC1`, which Potency is on record?
Answer: The Potency was 11.2 µM (active).

Question: With `COCCn1c(=NC(=O)/C=C/c2ccccc2)sc2cc(NC(C)=O)ccc21` as the compound, how does the Potency read?
Answer: The Potency was 10 µM (active).

Question: Which Potency does the source give for `OC(c1cc(C(F)(F)F)nc2c(C(F)(F)F)cccc12)C1CCCCN1` (stereo not given) here?
Answer: The Potency was 0.0447 µM (active).

Question: For `COc1cc2c(cc1NC(=O)c1ccc(C(C)(C)C)cc1)CCCC2`, which Potency is on record?
Answer: Its Potency is 11.2 µM (active).

Question: For `O=C(CSc1c2c(nc3ccccc13)CCCC2)NCc1ccco1`, which “activity change, negative = inhibition” value is on record?
Answer: The value was -14.6%.

Question: Which Potency does the source give for `CCOc1ccc(CCn2c(-c3ccco3)nc3ccccc3c2=O)cc1OCC` here?
Answer: The Potency was 10 µM (active).

Question: For `CCN(CC)CCC[C@H](C)Nc1c2ccc(Cl)cc2nc2ccc(OC)cc12`, which Potency is on record?
Answer: The Potency was 0.178 µM (active).

Question: Which Potency does the source give for `COc1cccc(F)c1C(C[N+](=O)[O-])c1c(N)n(C)c(=O)n(C)c1=O` (stereo not given) here?
Answer: The Potency was 5.01 µM (active).

Question: With `C=CCSC(=C(C#N)C#N)c1cc2c([nH]1)CCCC2` as the compound, how does the Potency read?
Answer: The Potency was 7.08 µM (active).

Question: Which Potency does the source give for `Cc1cc(F)ccc1S(=O)(=O)Nc1ccccc1C(=O)Nc1ccccc1-c1nc2ccccc2[nH]1` here?
Answer: The Potency was 5.62 µM (active).

Question: For `CCOC(=O)c1c(-c2ccc(-c3ccccc3)cc2)csc1NC(=O)c1cccc(N2C(=O)CCC2=O)c1`, which Potency is on record?
Answer: Its Potency is 5.01 µM (active).

Question: Which Potency does the source give for `Nc1nnnn1/N=C/C(Br)=C/c1ccccc1` here?
Answer: The Potency was 12.6 µM (active).

Question: For `Cc1ccc(-c2cc(C(=O)N/N=C/C=C/c3ccco3)c3ccccc3n2)cc1C`, which Potency is on record?
Answer: The Potency was 10 µM (active).

Question: Which Potency does the source give for `COc1ccccc1CCNC(=O)CCn1nc(C)c2c(C)n(-c3ccccc3)nc2c1=O` here?
Answer: Its Potency is 14.1 µM (active).

Question: For `COC(=O)C1=C(C)NC2=C(C(=O)CC(c3cccs3)C2)C1c1ccsc1` (stereo not given), which Potency is on record?
Answer: Its Potency is 14.1 µM (active).

Question: For `O=C(CSc1nnc(CNc2ccc(F)cc2)o1)c1ccccc1`, which “activity change, negative = inhibition” value is on record?
Answer: The value was -19.3%.

Question: With `Fc1ccc2cnc(-c3ccccc3)c(-c3ccc(C(F)(F)F)cc3)c2c1` as the compound, how does the Potency read?
Answer: The Potency was 15.8 µM (active).

Question: Which Potency does the source give for `CCCCOc1ccc(N2C(N)=NC(N)=NC23CCCCC3)cc1` here?
Answer: The Potency was 2 µM (active).

Question: Which “activity change, negative = inhibition” value does the source give for `O=C(CSc1nc(-c2ccccc2)cs1)Nc1cccc([N+](=O)[O-])c1` here?
Answer: Its value is -33.8%.

Question: For `CCOC(=O)C1CCCN(Cc2ccc(OCc3ccccc3)c(OC)c2)C1` (stereo not given), which Potency is on record?
Answer: The Potency was 14.1 µM (active).

Question: For `COc1ccc(C(=O)NCC(=O)N/N=C/c2ccc([N+](=O)[O-])s2)cc1OC`, which Potency is on record?
Answer: The Potency was 11.2 µM (active).

Question: Which “activity change, negative = inhibition” value does the source give for `O=C(Nc1cccc(S(=O)(=O)NCc2ccco2)c1)c1cc(-c2ccc(F)cc2)nc2ccccc12` here?
Answer: The value was -0.526%.

Question: Which “activity change, negative = inhibition” value does the source give for `CSCCn1c(C(C)(C)C)cc(C(=O)O)c1C` here?
Answer: The value was 18.3%.

Question: Which “activity change, negative = inhibition” value does the source give for `O=C(O)CCc1ccc(-c2ccccc2)n1-c1ccc(C(=O)O)cc1` here?
Answer: The value was 1.49%.
